Screening results as filed in PubChem BioAssay.
AddAB inh – less growth of phage-infected E. coli with AddAB. 0.29% of 330,000 active. AID 435030. E. coli expressing H. pylori AddAB, absorbance growth. inhibition, % at 11.9 µM; in the data active = inhibition above about 12%
E coli growth-1 – inhibitors of Escherichia coli growth; 0.21% of 330,000 active; AID 1053175; OD600, 23 h; active compounds read low; OD600 absorbance (no concentration beside the values);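 active = OD600 absorbance below the run mean of sample wells minus 3.6 SD, in any replicate, cut at about 0.56 in these data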
Tat transport – E. coli Tat transport inhibition; AID 488895; inhibition, % at 10 µM; E. coli MC4100 TorA-mCherry Tat export, fluorescence; 0.036% of 340,000 active;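 active = mean replicate inhibition at least 50% and at least half of replicates individually reaching 50%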;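 note: exported cargo escapes ClpAP degradation while cytoplasmic cargo is degraded and loses fluorescence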
E coli growth-2 – bacterial growth inhibition, counter-screen for AddAB inhibitors; E. coli V3065 growth, OD600 absorbance, 18 h; 0.27% of 330,000 active; inhibition, % at 11.9 µM;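 active = inhibition above the campaign's mean inhibition across all tested compounds plus 3 SD, cut at about 9.9% in these data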;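 note: uninfected addAB+ strain grown without phage in ampicillin broth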
phage Ecoli inh – E. coli growth loss with phage present; growth absorbance; inhibition, % at 11.9 µM; 0.26% of 360,000 active; in the data active = inhibition above about 11%
RecBCD conf – confirmation: growth loss of phage-infected RecBCD+ E. coli (RecBCD inhibitor screen) | E. coli V66 + T4 2- phage, growth OD | 45% of 890 active | AID 651982 | inhibition, % at 11.9 µM | shares compounds with phage Ecoli inh;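 active = mean inhibition over triplicates exceeding the hit threshold derived in the original primary screen, cut at about 11% in these data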
Ecoli viability – bacterial viability inhibition counter-screen for RecBCD. shares compounds with phage Ecoli inh. E. coli viability, absorbance (OD) growth. inhibition, % at 11.9 µM. 29% of 890 active. AID 651983; in the data active = inhibition above about 20%;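 note: E. coli strain V66 grown with compound alone and no phage infection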
AddAB phage OD – growth loss of phage-infected AddAB E. coli, RecBCD counter-screen. shares compounds with phage Ecoli inh. E. coli expressing H. pylori AddAB + T4 phage, OD growth; gene 2 mutant T4, recBCD-deleted host. inhibition, % at 11.9 µM. 45% of 890 active. AID 651984;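 active = mean inhibition above the solvent-only control wells' mean plus 3 SD, cut at about 22% in these data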;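 note: higher means less bacterial growth from phage killing when AddAB is blocked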
Each line names hits and unclear results; the compound was inactive in the other large screens (follow-up assays come after a bar, where shown). This is a sample that favours compounds with a hit; in the whole collection about 0.51% have one here.

O=[N+]([O-])c1ccc(C=NN2CCNC2=S)o1	phage Ecoli inh 101 (no result: AddAB inh, E coli growth-1, Tat transport, E coli growth-2) | RecBCD conf 101 | Ecoli viability 102 | AddAB phage OD 101
CC(C)C1S/C(=N/N=Cc2cccs2)NC1=O (centres undefined)	none (no result: AddAB inh, Tat transport, E coli growth-2, phage Ecoli inh)
COc1ccccc1N1CCN(Cc2cc(Br)c(O)c3ncccc23)CC1	E coli growth-2 12, phage Ecoli inh 12 | RecBCD conf inactive | Ecoli viability inactive | AddAB phage OD inactive
O=C(NC(c1ccccc1)c1c(O)ccc2ccccc12)c1ccccc1Cl (centres undefined)	none
CCCCCCCCCC[n+]1cccc2c3ccccc3ccc21	E coli growth-1 0.13, phage Ecoli inh 12 (no result: AddAB inh, E coli growth-2) | RecBCD conf inactive | Ecoli viability inactive | AddAB phage OD inactive
Cc1ncc([N+](=O)[O-])n1CCOC(=O)c1ccccc1	none
O=[N+]([O-])c1ccc(NN=Cc2cccn2-c2ccccc2)nc1	none (no result: AddAB inh, Tat transport, E coli growth-2, phage Ecoli inh)
O=C1CC(c2nc3ccccc3[nH]2)CN1c1cccc(C(F)(F)F)c1 (centres undefined)	phage Ecoli inh 27 | RecBCD conf inactive | Ecoli viability inactive | AddAB phage OD inactive
CC(=O)N(C)Cc1ccc(C(=O)CCl)cc1	none
CCCNC(=O)c1nc(C)c(C)nc1C(=O)Nc1cccc(Cl)c1	phage Ecoli inh 67.1 | RecBCD conf inactive | Ecoli viability inactive | AddAB phage OD inactive
CCCCCCCCC(=O)NN=Cc1ccccn1	none (no result: AddAB inh, Tat transport, E coli growth-2, phage Ecoli inh)
CCc1ccc(NC(=S)Nc2ccc(S(=O)(=O)Nc3ncccn3)cc2)cc1	phage Ecoli inh 11.6 | RecBCD conf inactive | Ecoli viability inactive | AddAB phage OD inactive
COC(=O)[C@]12C(=O)NCC(CN1c1ccc(Cl)c(C)c1)N2C	none (no result: AddAB inh, Tat transport, E coli growth-2, phage Ecoli inh)
Cc1noc(C)c1NC(=O)Nc1ccc2c(c1)CC(=O)N(C(C)CO)CC(C)C(CN(C)CC1CCCCC1)O2 (centres undefined)	none (no result: AddAB inh, Tat transport, E coli growth-2, phage Ecoli inh)
Nc1nnc(-c2ccc([N+](=O)[O-])o2)s1	E coli growth-1 0.069, phage Ecoli inh 92 (no result: AddAB inh, E coli growth-2) | RecBCD conf 100 | Ecoli viability 102 | AddAB phage OD 100
O=C(NCCc1cn2ccccc2n1)c1cc(COc2c(F)cccc2F)on1	phage Ecoli inh 12 | RecBCD conf inactive | Ecoli viability inactive | AddAB phage OD inactive
CCN(CC)CC1CN(N=Cc2ccc([N+](=O)[O-])o2)C(=O)O1 (centres undefined)	E coli growth-1 0.064, phage Ecoli inh 39 (no result: AddAB inh, E coli growth-2) | RecBCD conf 41 | Ecoli viability 59 | AddAB phage OD 102
COc1ccc(-c2nn(-c3ccccc3)cc2C=NN=C(N)N)cc1OC	none (no result: AddAB inh, Tat transport, E coli growth-2, phage Ecoli inh)
COc1ccc(Cn2c(O)c(/C=N/NC(=O)c3cccnc3)c3ccccc3c2=O)cc1	phage Ecoli inh 15 (no result: AddAB inh, E coli growth-2) | RecBCD conf inactive | Ecoli viability inactive | AddAB phage OD inactive
CCCC(=O)NC(c1cccc([N+](=O)[O-])c1)c1ccc2cccnc2c1O (centres undefined)	phage Ecoli inh 22.8 (no result: AddAB inh, E coli growth-1, Tat transport, E coli growth-2) | RecBCD conf 16.4 | Ecoli viability 20.4 | AddAB phage OD 25.6
N#Cc1c(Nc2ccccc2)[n+]([O-])c2ccc(Cl)cc2[n+]1[O-]	phage Ecoli inh 12.5 (no result: AddAB inh, E coli growth-1, E coli growth-2) | RecBCD conf 16.1 | Ecoli viability inactive | AddAB phage OD 49.4
CCn1cc(C(=O)O)c(=O)c2cc(F)c(N3CCNCC3)nc21	E coli growth-1 0.059, Tat transport 62, phage Ecoli inh 102 (no result: AddAB inh, E coli growth-2) | RecBCD conf 102 | Ecoli viability 103 | AddAB phage OD 102
Nc1nc(N)c2c(ccc3c2ccn3Cc2cccc([N+](=O)[O-])c2)n1	phage Ecoli inh 100.2 (no result: AddAB inh, E coli growth-1, Tat transport, E coli growth-2) | RecBCD conf 102.9 | Ecoli viability 103.1 | AddAB phage OD 102.5
CCCOc1ccccc1C=NNc1ccnc(=O)[nH]1	none (no result: AddAB inh, Tat transport, E coli growth-2, phage Ecoli inh)
CC1COC(=O)C(NC(=O)OCC2c3ccccc3-c3ccccc32)CC=CCC(CC(=O)NCCO)C(=O)N1 (centres undefined)	none (no result: AddAB inh, Tat transport, E coli growth-2, phage Ecoli inh)
Cc1[nH]nc(-c2cccnc2)c1N=NN(C)C	Tat transport 142.1, phage Ecoli inh 98.8 (no result: AddAB inh, E coli growth-1, E coli growth-2) | RecBCD conf 103.5 | Ecoli viability 103.8 | AddAB phage OD 102.4
COc1cc(C=Cc2ccc3cccc([N+](=O)[O-])c3n2)ccc1OCC#N	none (no result: AddAB inh, Tat transport, E coli growth-2, phage Ecoli inh)
COc1ccccc1NS(=O)(=O)c1cccc(C(=O)NN=C2CC(=O)CC(C)(C)C2)c1	none (no result: AddAB inh, Tat transport, E coli growth-2, phage Ecoli inh)
O=S(=O)(Nc1ncccn1)c1ccc(NC(=S)Nc2ccc(Cl)cc2)cc1	phage Ecoli inh 11.2 (no result: E coli growth-1) | RecBCD conf inactive | Ecoli viability inactive | AddAB phage OD inactive
C[n+]1cccc2c(Br)ccc([O-])c21	none
CCC(C)(C(=O)NC1CCCCC1)N(Cc1cccs1)C(=O)c1ccc(=O)[nH]c1 (centres undefined)	phage Ecoli inh 11.9 | RecBCD conf inactive | Ecoli viability inactive | AddAB phage OD inactive
Cc1cc(C)cc(OCC(=O)NN=Cc2cn(C)nc2C)c1	none (no result: AddAB inh, Tat transport, E coli growth-2, phage Ecoli inh)
O=C(CSc1nc2ncc(Cl)cc2[nH]1)Nc1cccc(F)c1	phage Ecoli inh 12 | RecBCD conf inactive | Ecoli viability inactive | AddAB phage OD inactive
CC(Cc1ccccc1)C(=O)NC(CO)Cc1ccccc1 (centres undefined)	none (no result: AddAB inh, Tat transport, E coli growth-2, phage Ecoli inh)
CC(=O)n1cc(C2C=C(C(=O)NCc3ccccc3)OC(OCCCCO)C2)c2ccccc21 (centres undefined)	none (no result: AddAB inh, Tat transport, E coli growth-2, phage Ecoli inh)
CC(C)CCNC(=S)Nc1ccc(Br)cc1	phage Ecoli inh 10.9 | RecBCD conf inactive | Ecoli viability inactive | AddAB phage OD inactive
CCOc1ccccc1N1CCN(Cc2cccc(OC)c2O)CC1	none
CN(CC(=O)Nc1ccc(F)cc1)C(=O)CSc1nc2ncc(Cl)cc2[nH]1	none
O=[N+]([O-])c1ccc(O)c2cccnc12	none
CCNC(=S)Nc1ccc(Cl)c(C(F)(F)F)c1	phage Ecoli inh 12 | RecBCD conf inactive | Ecoli viability inactive | AddAB phage OD inactive
CC(C(O)=C(C#N)c1nc2ccccc2n1C)N1C(=O)c2ccccc2C1=O (centres undefined)	none (no result: AddAB inh, Tat transport, E coli growth-2, phage Ecoli inh)
Oc1c(C(Nc2cccc(C(F)(F)F)c2)c2ccncc2)ccc2cccnc12 (centres undefined)	none
O=c1[nH]nnc2c1ncn2C1OC(CO)C(O)C1O (centres undefined)	phage Ecoli inh 16 (no result: AddAB inh, E coli growth-1, Tat transport, E coli growth-2) | RecBCD conf 23 | Ecoli viability inactive | AddAB phage OD 28
CC=CC=CC(=O)Nc1cccc(C2=NOC3(C2)CC(C(N)=O)N(C(=O)c2cc([N+](=O)[O-])cc([N+](=O)[O-])c2)C3)c1 (centres undefined)	none (no result: AddAB inh, Tat transport, E coli growth-2, phage Ecoli inh)
O=C(Nc1ccccc1)Nc1cc(OCC(F)(F)F)cc(OCC(F)(F)F)c1	phage Ecoli inh 16 (no result: AddAB inh, E coli growth-2) | RecBCD conf inactive | Ecoli viability inactive | AddAB phage OD inactive
Cc1nn(-c2ccccc2)c(C)c1-c1cc(C(=O)NN=Cc2ccc(O)cc2)[nH]n1	none (no result: AddAB inh, Tat transport, E coli growth-2, phage Ecoli inh)
O=C1NC(=Nc2ccccc2)SC1=Cc1cccs1	none (no result: AddAB inh, Tat transport, E coli growth-2, phage Ecoli inh)
